Reference: PubChem BioAssay AID430 (Sanford-Burnham Center for Chemical Genomics, 2006)
The campaign covered roughly 63,000 compounds. About 1,100 (1.7%) were called active. No stated cut-off is given here; in the data, active means cytotoxicity above about 50%; inactive means the rest. This excerpt belongs to a sample that is enriched for actives. Results with a measured potency or affinity are listed apart.

Assay: HPDE-C7 pancreatic duct cell viability loss – fluorescence, HTS (AID 430);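 further: cells exposed to compound for 48 hours before viability readout; 0% = vehicle and 100% = reference cytotoxic drug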
Conditions: HPDE-C7 pancreatic duct cells viability, at 10 µM, stronger effect = higher value

Row | Structure (SMILES) | cytotoxicity
1 | CN1CCN(CCCN2c3ccccc3Sc3ccc(Cl)cc32)CC1 | 75% (active)
2 | O=C(CN(C(=O)CNC(=O)c1ccco1)c1ccc2c(c1)OCO2)NC1CCCCC1 | -31.1% (inactive)
3 | O=c1[nH]c2ccccc2cc1-c1noc(-c2cccnc2)n1 | 6.4% (inactive)
4 | CC(C)Cn1c(N)c(C(=O)NCCN2CCOCC2)c2nc3ccccc3nc21 | -16.3% (inactive)
5 | Cc1[nH]c2ccc(-c3nnc(SCC(=O)c4ccccc4F)o3)cc2c1C | 66.4% (active)
6 | CC(=O)Nc1ccc(C(=O)CS(=O)(=O)c2ccc(C)cc2)cc1 | -17.2% (inactive)
7 | O=C(NCc1ccco1)C(c1cccs1)N(Cc1ccccc1)C(=O)Cn1nnc2ccccc21 (configuration not stated) | 3.4% (inactive)
8 | O=C(c1cc2ccccc2oc1=O)N1CCSC1c1ccco1 (configuration not stated) | 4.9% (inactive)
9 | CCOc1ccc(-c2nc(-c3ccccc3C)no2)cc1 | 2.4% (inactive)
10 | O=C(c1ccc(Br)o1)N1CCN(Cc2ccc3c(c2)OCO3)CC1 | -8.7% (inactive)
11 | Cn1c(C(=O)OCC(=O)NCc2cccs2)cc2sccc21 | 9.4% (inactive)
12 | Cc1nc2sc(C(c3cccs3)N3CCC(C(N)=O)CC3)c(O)n2n1 (configuration not stated) | -20.4% (inactive)
13 | O=C(COc1ccc(Cl)cc1Cl)NCCCn1ccnc1 | -3.9% (inactive)
14 | O=C(Nc1ccc2c(c1)OCO2)c1cc2n(n1)C(C(F)(F)F)CC(c1ccccc1)N2 (configuration not stated) | 64.2% (active)
15 | CCOc1ccc(NC(=O)c2oc3ccccc3c2NC(=O)C(C)C)cc1 | 11.9% (inactive)
16 | CN1CCN(C(=O)c2cccc(S(=O)(=O)N3CCCCC3)c2)CC1 | -2.6% (inactive)
17 | CCSc1nnc(NC(=O)c2cnccn2)s1 | -7% (inactive)
18 | O=C(O)CCCNc1cc(N2CCC3(CC2)OCCO3)c2noc3c2c1C(=O)c1ccccc1-3 | 34.7% (inactive)
19 | O=C(c1cc(-c2ccncc2)nc2ccc(Br)cc12)N1CCN(c2ccccn2)CC1 | 12.7% (inactive)
20 | O=c1c2ccccc2c(C=NCCO)c(O)n1-c1ccccc1 | 1.2% (inactive)
21 | CC1CCCCN1S(=O)(=O)c1ccc(NC(=O)c2cccc(-n3cnnn3)c2)cc1 (configuration not stated) | 30% (inactive)
22 | Cc1ccc(-c2nnc(N3CCN(S(C)(=O)=O)CC3)c3ccccc23)cc1 | -1.3% (inactive)
23 | CCn1c2c(c3cc(Cl)ccc31)CCCC2=O | -0.8% (inactive)
24 | O=C(c1cc2cc(Cl)ccc2oc1=O)N1CCCC1 | -1.3% (inactive)
25 | CCCCCOC(=O)c1[nH]c2c(c1C)C(=O)CC(c1ccco1)C2 (configuration not stated) | 68.9% (active)

Row | Structure (SMILES) | cytotoxicity
26 | O=C(NC1CCN(C(=O)N2c3ccccc3Sc3ccccc32)CC1)c1ccco1 | -12.6% (inactive)
27 | CCn1c2ccccc2c2cc(NC(=O)CSc3nnc(-c4ccccc4OC)n3N)ccc21 | 57.2% (active)
28 | CCCCCCOc1ccc(C(=O)n2cnc(N)n2)cc1 | 71.3% (active)
29 | CCCCCCN=CC1=C(O)C(C(=O)OC)C(C)(C)CC1=O (configuration not stated) | 20.5% (inactive)
30 | CS(=O)(=O)N(CC(=O)NCCSCc1cccc(Cl)c1)c1ccc2c(c1)OCO2 | 0.9% (inactive)
31 | CCOC(=O)c1ccc(N=c2sc(C(=O)OC)cc(=O)n2Cc2ccco2)cc1 | 116% (active)
32 | O=C1NC2(CCCCC2)N=C1c1ccccc1 | -3% (inactive)
33 | Cc1cc(C)n(-c2nncc(-c3ccccc3)n2)n1 | 0.6% (inactive)
34 | Cc1cc(N2CCOCC2)n2nc(-c3cccc(F)c3)cc2n1 | -16.6% (inactive)
35 | CCn1c(SCC(=O)c2cc(OC)ccc2OC)nnc1-c1ccncc1 | 6.4% (inactive)
36 | O=C(CSc1ncc(-c2ccc(F)cc2)n1Cc1ccco1)Nc1ccc2c(c1)OCO2 | 72.6% (active)
37 | CCOc1ccc(CN(CCO)CCO)cc1C(=O)OC | -17% (inactive)
38 | Nc1ccccc1OCCOCCOCCOc1ccccc1N | 5.3% (inactive)
39 | COc1ccc(C2c3c(-c4ccccc4O)n[nH]c3C(=O)N2CCc2ccc(OC)c(OC)c2)cc1 (configuration not stated) | 36.9% (inactive)
40 | CC1(C)Cc2cccc(OCC(=O)N3CCN(S(=O)(=O)c4ccccc4)CC3)c2O1 | -2.1% (inactive)
41 | O=C(O)c1cccc(Cn2cc(Br)cn2)c1 | -12.3% (inactive)
42 | COC(=O)c1ccc(Oc2c(C)oc3c(CN4CCN(C)CC4)c(O)ccc3c2=O)cc1 | -9.6% (inactive)
43 | CCN(CC)C(c1ccc(C)cc1)c1nnnn1C1CCCCC1 (configuration not stated) | -25.4% (inactive)
44 | O=C(NCC(=O)N(c1ccc(F)cc1)C(C(=O)NCC1CCCO1)c1ccccc1)c1ccco1 (configuration not stated) | -7.1% (inactive)
45 | COc1ccc2c(c1)Sc1ccccc1N2CCN(C)C | 12.2% (inactive)
46 | COc1ccccc1N1CCN(c2ccc(-c3ccccc3)nn2)CC1 | 61.1% (active)
47 | COc1ccc(N(CC(=O)Nc2cc(C)ccc2OC)S(=O)(=O)c2c(C)noc2C)cc1 | 11.2% (inactive)
48 | Cc1cc(NCCCN)nc(-c2ccccc2O)n1 | 16.4% (inactive)
49 | COc1ccc(-n2nc3c(c2NC(=O)c2cc4ccccc4oc2=O)CS(=O)(=O)C3)cc1 | -14.8% (inactive)
50 | Cc1nc2ccc(N3C(=O)CCC3=O)cc2[nH]1 | -18.8% (inactive)

Row | Structure (SMILES) | cytotoxicity
51 | COc1ccc(-c2nnc(Nc3nc4c(OC)cccc4s3)o2)cc1 | 85.9% (active)
52 | CC(=O)c1cc2c(cc1NC(=O)C1CC=CCC1C(=O)O)OCO2 (configuration not stated) | -5.7% (inactive)
53 | COc1ccc(O)c(-c2[nH]ncc2C(=O)c2ccccc2C)c1 | -8.4% (inactive)
54 | COc1ccc(C(=O)N(CN2CCCC2=O)c2nccs2)cc1OC | 6.2% (inactive)
55 | COc1ccccc1-c1cc(C(=O)NCc2ccc(Cl)cc2)no1 | -15.3% (inactive)
56 | Cc1ccccc1C(=O)N1CCN(c2ccc(NC(=O)c3ccco3)cc2Cl)CC1 | 11.7% (inactive)
57 | C=CCn1c(O)c(C2=c3ccccc3=NC2=O)sc1=Nc1ccc(O)cc1 | 111% (active)
58 | CC(C)c1ccc(-c2nc(N3CCCCC3)[nH]c(=O)c2C#N)cc1 | 24.7% (inactive)
59 | O=C(O)c1cc(Cl)ccc1NC(=O)C1CCCO1 (configuration not stated) | -8.9% (inactive)
60 | O=c1[nH]cnc2scc(-c3ccc(F)cc3)c12 | -4.9% (inactive)
61 | O=S(=O)(c1ccc(OCC(O)CNCc2ccco2)c(Cl)c1)N1CCOCC1 (configuration not stated) | -9.8% (inactive)
62 | COc1cccc(N2CCN(C(=O)c3[nH]c(C)c(C(C)=O)c3C)CC2)c1 | 53.6% (active)
63 | CC(C)C[C@H](N)c1nnc(S(=O)(=O)Cc2cccc(F)c2)o1 | 19% (inactive)
64 | CC(C)NC(=O)Cn1c(SCC(=O)N2CCCc3ccccc32)nc2ccccc21 | -5.8% (inactive)
65 | Cc1ccc(-c2cc(C(F)F)nc(NCc3cccnc3)n2)cc1 | 28.4% (inactive)
66 | COc1ccc(C2C(C(=O)NCCN3CCOCC3)c3ccccc3C(=O)N2C)cc1OC (configuration not stated) | -4.3% (inactive)
67 | Cc1[nH]c(=O)[nH]c(=O)c1NC(=O)CSc1ncccc1-c1nc2ccccc2[nH]1 | 3% (inactive)
68 | CC(=O)Nc1nc2ccc(Br)cc2s1 | -11.8% (inactive)
69 | Cc1cc(NC(=O)CS(=O)(=O)c2cn(Cc3cccc(F)c3)c3ccccc23)no1 | -2.5% (inactive)
70 | CSCCOC(=O)c1[nH]c2c(c1C)C(=O)CC(c1ccco1)C2 (configuration not stated) | 64.9% (active)
71 | CCC(=O)NC1=C(C#N)C2(CCCC2)Cc2ccccc21 | 10.4% (inactive)
72 | C/C(=N\O)c1c(C)c2ccccc2n1C | -0.6% (inactive)
73 | COc1cc(NC(=O)C2CCCC2)c(OC)cc1Cl | -20.5% (inactive)
74 | C=CCn1cnc2c(c1=O)c1nc3ccccc3nc1n2/N=C/c1cccc(OC)c1OC | 46.6% (inactive)
75 | COc1cc(NC(=O)Nc2ccccc2)c(OC)cc1NC(=O)CN1CCCCC1 | 6.1% (inactive)

Row | Structure (SMILES) | cytotoxicity
76 | O=C1[C@H]2[C@@H](C(=O)N1c1cc(Cl)cc(Cl)c1)[C@]1(C(=O)Nc3ccccc31)N1CCC[C@@H]21 | -1.8% (inactive)
77 | COc1cc(OC)cc(-n2nnnc2SCC(=O)N2CCCC2)c1 | -7.2% (inactive)
78 | O=C(CN1CCN(c2ccccn2)CC1)Nc1ccc(OCc2ccccc2)cc1 | 3.7% (inactive)
79 | CCCc1nc(SCC(=O)N2CCCc3ccccc32)c2c(=O)n(C)c(=O)n(C)c2n1 | 77% (active)
80 | CC(C)(C)OC(=O)N1CCN(c2ccc(NC(=O)c3cc4ccccc4oc3=O)cc2)CC1 | -30.1% (inactive)
81 | COc1ccc(C(=O)OCC(=O)NCc2ccco2)cc1OC | -14.8% (inactive)
82 | Nc1nc(C(=O)N2CCOCC2)nn1S(=O)(=O)c1ccc(Cl)cc1 | 2.7% (inactive)
83 | O=C(Cn1nnc2ccccc2c1=O)NC1CCCc2ccccc21 (configuration not stated) | -10.4% (inactive)
84 | COc1ccc(OCc2nc(N)nc(Nc3cccc(C)c3C)n2)cc1 | -10.3% (inactive)
85 | CC(C)c1nc2sc3c(SCC(=O)NCc4ccco4)ncnc3c2c2c1CCC2 | 5.7% (inactive)
86 | COc1ccc2c(c1)c(C(O)CN1CCN(Cc3ccc4c(c3)OCO4)CC1)c(C)n2C (configuration not stated) | 21.3% (inactive)
87 | Fc1ccccc1CSc1ncnc2c1oc1ccccc12 | 5.1% (inactive)
88 | CCC(=O)Nc1nonc1-c1nc2ccccc2n1N(C(=O)CC)C(=O)CC | 54.2% (active)
89 | Cc1ccc(S(=O)(=O)N2CCN(C(=O)COC(=O)COc3ccccc3)CC2)cc1 | 7.4% (inactive)
90 | CCN(CC)C(=O)C1CCCN(C/C(C)=C/c2ccccc2)C1 (configuration not stated) | -8.8% (inactive)
91 | CCCCNC(=O)c1cc2c(=O)n3cccc(C)c3nc2n1C | -12.6% (inactive)
92 | O=C(c1cc2nc(-c3ccco3)cc(C(F)(F)F)n2n1)N1CCCc2ccccc21 | -11.2% (inactive)
93 | O=C(NCc1ccc2c(c1)OCO2)c1cc2n(n1)C(C(F)(F)F)CC(c1ccc3c(c1)OCO3)N2 (configuration not stated) | 13.5% (inactive)
94 | Cn1c(=O)c(NCCO)c2c3c(cccc31)C(=O)c1ccccc1-2 | -8.4% (inactive)
95 | COc1cc(S(=O)(=O)N2CCC(N3CCCCC3)CC2)ccc1-n1cnnn1 | 9.2% (inactive)
96 | COc1ccc(-c2nc3ccccc3s2)cc1O | -5.7% (inactive)
97 | Cc1cccc(C)c1NC(=O)C(c1ccccc1)N1CCC2(CC1)OCCO2 (configuration not stated) | 9.2% (inactive)
